Among the data in PubChem BioAssay (EPA / NIEHS) are outcome and AC50 values, retold here.

The structures appear in SMILES notation. Values joined by “and” are separate entries in the source; they are usually repeats but may differ in a detail not shown here. Equal values may be shown once. Some structures have more than one record in an assay (separate samples or runs), and their calls can disagree. Active and inactive are the calls of the source. Rule for the calls: active = hit-call score of the fitted dose curve at least 0.9, where 1 is the maximum; inactive = score below 0.9.

Read-out in experiment [1]: Macrophage colony-stimulating factor (MCSF), CSF1 (gene 1435)
Briefly: BSK_hDFCGF_MCSF: BioMAP Diversity Plus: hDFCGF Assay for Macrophage colony-stimulating factor (MCSF) Biomarker Activity (AID 2283060). Particulars: primary human foreskin fibroblasts; actives raise or lower the signal. An outline of the steps:
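fibroblasts (human foreskin, primary), 24 h post-dose; M-CSF by ELISA; bidirectional fit, DMSO = baseline.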

The nature of experiment [2]: BSK_hDFCGF_SRB: Viability Assessment in the BioMAP Diversity Plus: hDFCGF Assay (AID 2283061).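 Note: cells exposed to compound for 24 h before the read.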 Particulars: primary human foreskin fibroblasts. Put shortly:
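SRB-based viability read on primary human skin fibroblasts at 24 h: TCA fixation, 0.1% dye, 560 nm. Gain or loss of signal is fitted against the DMSO negative control.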

Read-out in experiment [3]: TIMP metallopeptidase inhibitor 1 (TIMP1), TIMP1 (gene 7076)
Description: BSK_hDFCGF_TIMP1: BioMAP Diversity Plus: hDFCGF Assay for TIMP metallopeptidase inhibitor 1 (TIMP1) Biomarker Activity (AID 2283062). Particulars: primary human foreskin fibroblasts; actives raise or lower the signal. Put shortly:
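Bidirectional curve fitting against DMSO baseline yielded this endpoint, based on ELISA detection of TIMP-1 in primary human foreskin fibroblasts exposed to compound for 24 h.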

Read-out in experiment [4]: Monokine induced gamma interferon (MIG), CXCL9 (gene 4283)
Description: BSK_hDFCGF_MIG: BioMAP Diversity Plus: hDFCGF Assay for Monokine induced gamma interferon (MIG) Biomarker Activity (AID 2283063). Conditions: primary human foreskin fibroblasts; actives raise or lower the signal. An outline of the steps: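 Endpoint derived by bidirectional fitting relative to DMSO; MIG quantified via ELISA in primary human foreskin fibroblasts harvested 24 h after dosing.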

Read-out in experiment [5]: Matrix Metallopeptidase 1 (MMP1), MMP1 (gene 4312)
Briefly: BSK_hDFCGF_MMP1: BioMAP Diversity Plus: hDFCGF Assay for Matrix Metallopeptidase 1 (MMP1) Biomarker Activity (AID 2283064). Conditions: primary human foreskin fibroblasts; actives raise or lower the signal. Put shortly:
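MMP1 levels quantified by ELISA 24 h after dosing human dermal fibroblast cultures, with parallel SRB total-protein staining for overt cytotoxicity. Data fitted in both directions against DMSO baseline.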

Read-out in experiment [6]: Vascular cell adhesion molecule 1 (VCAM1), VCAM1 (gene 7412)
Description: BSK_hDFCGF_VCAM1: BioMAP Diversity Plus: hDFCGF Assay for Vascular cell adhesion molecule 1 (VCAM1) Biomarker Activity (AID 2283065).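 For AC50: VCAM-1 protein level quantified by ELISA after 24 h chemical exposure.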 Particulars: primary human foreskin fibroblasts; actives raise or lower the signal. An outline of the steps: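 Measured after 24 h chemical treatment of primary human skin fibroblasts, VCAM-1 was detected by ELISA and concentration-response analysed in both directions versus DMSO vehicle.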

Read-out in experiment [7]: Plasminogen activator inhibitor-1 (PAI1), SERPINE1 (gene 5054)
Briefly: BSK_hDFCGF_PAI1: BioMAP Diversity Plus: hDFCGF Assay for Plasminogen activator inhibitor-1 (PAI1) Biomarker Activity (AID 2283066). Particulars: primary human foreskin fibroblasts; actives raise or lower the signal. Put shortly:
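PAI-1 levels in human dermal foreskin fibroblasts were quantified by ELISA 24 h after dosing, with gain or loss analysed against DMSO. Overt cytotoxicity was checked by sulforhodamine B total-protein staining in parallel cultures.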

Read-out in experiment [8]: Interferon-gamma inducible Protein 10 (IP10), CXCL10 (gene 3627)
Briefly: BSK_KF3CT_IP10: BioMAP Diversity Plus: KF3CT Assay for Interferon-gamma inducible Protein 10 (IP10) Biomarker Activity (AID 2283068). Conditions: primary human keratinocytes with fibroblasts; actives raise or lower the signal. Put shortly: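 ELISA read-out of IP-10 after 24 h chemical dosing of human skin primary co-culture (keratinocytes, foreskin fibroblasts). Gain or loss of signal relative to DMSO, bidirectional curve fit.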

The nature of experiment [9]: BSK_KF3CT_SRB: Viability Assessment in the BioMAP Diversity Plus: KF3CT Assay (AID 2283069).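 Note: read 24 h after compound addition.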 Particulars: primary human keratinocytes with fibroblasts. Put shortly: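 Cytotoxicity was gauged by SRB staining (0.1% SRB, 10% TCA fixation, 560 nm) of parallel cultures at 24 h. The cells were primary human skin keratinocytes co-cultured with fibroblasts, and activity was fitted in both directions against DMSO.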

Read-out in experiment [10]: Interleukin-1 alpha (IL1a), IL1A (gene 3552)
Description: BSK_KF3CT_IL1a: BioMAP Diversity Plus: KF3CT Assay for Interleukin-1 alpha (IL1a) Biomarker Activity (AID 2283070). Particulars: primary human keratinocytes with fibroblasts; actives raise or lower the signal. Put shortly:
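IL-1a was detected by ELISA 24 h after chemical treatment of a co-culture of human skin keratinocytes and foreskin fibroblasts. Gain or loss of signal was fitted against the DMSO baseline.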

Read-out in experiment [11]: TIMP metallopeptidase inhibitor 2 (TIMP2), TIMP2 (gene 7077)
Description: BSK_KF3CT_TIMP2: BioMAP Diversity Plus: KF3CT Assay for TIMP metallopeptidase inhibitor 2 (TIMP2) Biomarker Activity (AID 2283071). Conditions: primary human keratinocytes with fibroblasts; actives raise or lower the signal. Put shortly: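 TIMP-2 measured by ELISA at 24 h in human keratinocyte/fibroblast primary co-cultures exposed to chemicals. Both increases and decreases were fitted against DMSO. Parallel cultures were stained with SRB for total protein as an overt-cytotoxicity check.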

Read-out in experiment [12]: C-C motif chemokine 2 (Homo sapiens) (UniProt P13500)
Description: BSK_KF3CT_MCP1: BioMAP Diversity Plus: KF3CT Assay for Monocyte Chemoattractant Protein 1 (MCP1/CCL2) Biomarker Activity (AID 2283073). Particulars: primary human keratinocytes with fibroblasts; actives raise or lower the signal. Put shortly: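 Biomarker MCP-1 is measured by ELISA in primary human keratinocytes co-cultured with foreskin fibroblasts, 24 h after chemical treatment; DMSO serves as the negative control and activity baseline.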

Read-out in experiment [13]: Matrix Metallopeptidase 9 (MMP9), MMP9 (gene 4318)
Briefly: BSK_KF3CT_MMP9: BioMAP Diversity Plus: KF3CT Assay for Matrix Metallopeptidase 9 (MMP9) Biomarker Activity (AID 2283074).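 For AC50: MMP9 protein level quantified by ELISA in the co-culture.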 Particulars: primary human keratinocytes with fibroblasts; actives raise or lower the signal. An outline of the steps:
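MMP-9 quantified by ELISA after 24 h chemical treatment of primary human skin keratinocyte/fibroblast co-cultures; gain or loss fitted against DMSO, with parallel SRB staining (0.1% SRB, 560 nm) for overt cytotoxicity.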

Read-out in experiment [14]: urokinase plasminogen activator (uPA), PLAU (gene 5328)
Description: BSK_KF3CT_uPA: BioMAP Diversity Plus: KF3CT Assay for urokinase plasminogen activator (uPA) Biomarker Activity (AID 2283075). Particulars: primary human keratinocytes with fibroblasts; actives raise or lower the signal. Put shortly:
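ELISA read-out of uPA 24 h after dosing human skin keratinocytes co-cultured with foreskin fibroblasts. Signal change fitted both ways relative to DMSO; sulforhodamine B on parallel cultures marks overt cytotoxicity.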

Read-out in a further experiment: CD40, CD40 (gene 958)
Briefly: BSK_LPS_CD40: BioMAP Diversity Plus: LPS Assay for CD40 Biomarker Activity (AID 2283076). Conditions: primary human HUVEC with PBMC; actives raise or lower the signal. Put shortly: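 Using a multiplexed primary human co-culture (umbilical vein endothelium plus PBMC), CD40 was read by ELISA 24 h after dosing, with cytotoxicity tracked by sulforhodamine B staining of parallel cultures and activity fitted bidirectionally versus DMSO.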

Read-out in experiment [15]: E-selectin (Homo sapiens) (UniProt P16581)
Briefly: BSK_LPS_Eselectin: BioMAP Diversity Plus: LPS Assay for Eselectin Biomarker Activity (AID 2283077). Conditions: primary human HUVEC with PBMC; actives raise or lower the signal. Put shortly: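 Dose chemical onto LPS-driven HUVEC/PBMC co-culture; after 24 h, run ELISA for E-selectin; fit up- and down-going responses relative to DMSO control.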

Read-out in experiment [16]: Interleukin-8 (IL8), CXCL8 (gene 3576)
Briefly: BSK_LPS_IL8: BioMAP Diversity Plus: LPS Assay for Interleukin-8 (IL8) Biomarker Activity (AID 2283078). Particulars: primary human HUVEC with PBMC; actives raise or lower the signal. An outline of the steps: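 In this LPS system, chemical-treated human umbilical vein endothelium/PBMC co-cultures were harvested at 24 h for IL-8 ELISA.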

A short description of experiment [17]: BSK_LPS_SRB: Viability Assessment in the BioMAP Diversity Plus: LPS Assay (AID 2283079).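 Note: total protein by sulforhodamine B absorbance as a cytotoxicity measure; measured one day after compound addition; fitted in both directions against DMSO so loss or gain of signal counts.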 Particulars: primary human HUVEC with PBMC. Put shortly:
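Cytotoxicity endpoint in human endothelial–PBMC co-culture: 24 h exposure, then SRB (0.1%) staining, 560 nm read.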

Read-out in experiment [18]: Intercellular Adhesion Molecule 1 (ICAM1), ICAM1 (gene 3383)
Briefly: BSK_KF3CT_ICAM1: BioMAP Diversity Plus: KF3CT Assay for Intercellular Adhesion Molecule 1 (ICAM1) Biomarker Activity (AID 2283067). Conditions: primary human keratinocytes with fibroblasts; actives raise or lower the signal. Put shortly:
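Bidirectional curve fitting against a DMSO baseline was applied to ICAM-1 ELISA signal from primary human skin co-cultures harvested 24 h after treatment, with SRB staining of parallel wells for overt cytotoxicity.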

Chain of E-selectin (Homo sapiens) (P16581 whole entry, looked up): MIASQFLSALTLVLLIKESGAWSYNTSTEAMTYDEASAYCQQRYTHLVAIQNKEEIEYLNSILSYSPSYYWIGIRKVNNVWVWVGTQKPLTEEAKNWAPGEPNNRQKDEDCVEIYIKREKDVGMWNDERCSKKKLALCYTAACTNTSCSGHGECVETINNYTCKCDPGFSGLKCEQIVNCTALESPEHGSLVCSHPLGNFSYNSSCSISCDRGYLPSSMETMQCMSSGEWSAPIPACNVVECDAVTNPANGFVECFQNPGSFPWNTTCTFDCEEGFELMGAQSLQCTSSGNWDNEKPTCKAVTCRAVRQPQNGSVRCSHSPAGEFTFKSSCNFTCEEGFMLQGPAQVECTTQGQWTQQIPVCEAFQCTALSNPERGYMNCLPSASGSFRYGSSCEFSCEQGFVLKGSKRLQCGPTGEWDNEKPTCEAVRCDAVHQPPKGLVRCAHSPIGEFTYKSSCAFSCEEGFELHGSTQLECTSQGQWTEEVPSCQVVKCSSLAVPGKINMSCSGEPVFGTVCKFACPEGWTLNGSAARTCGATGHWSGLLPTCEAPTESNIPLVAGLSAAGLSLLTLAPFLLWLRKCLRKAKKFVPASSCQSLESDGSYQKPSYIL

Take `O=C(Cl)C(F)(F)C(F)(F)C(F)(F)C(F)(F)C(F)(F)C(F)(F)C(F)(F)C(F)(F)F`: the outcome in experiment [1], in experiment [3], in experiment [5], in experiment [8], in [9] and in experiment [10] was inactive. Besides, the outcome was “inactive” in experiment [12]; “inactive” in experiment [14]; “inactive” with CD40, CD40 (gene 958); “inactive” in experiment [15]; “inactive” in [16]; “inactive” in experiment [17]. In addition, the AC50 in experiment [2] was 8.08 µM (active) and 15.7 µM (active) and 10.9 µM (active); in experiment [4], 21.7 µM (active) and 44.1 µM (active) and 30 µM (active); in experiment [6] it was 50.4 µM (active) and 47.9 µM (active) and 47 µM (active); in experiment [7] it was 47.5 µM (active) and 48.5 µM (active) and 54.6 µM (active); in experiment [8], 20.3 µM (active) and 30 µM (active); in experiment [11] it was 45.7 µM (active) and 50.2 µM (active) and 49.8 µM (active). Moreover, the AC50 in [12] is 54.5 µM (active) and 53.2 µM (active); in experiment [13] it was 43.6 µM (active) and 47.6 µM (active) and 54.8 µM (active); in the experiment with CD40, CD40 (gene 958), 20.1 µM (active) and 48.8 µM (active); in experiment [15], 50.4 µM (active); in experiment [16] it was 51.2 µM (active); in experiment [17], 44.7 µM (active) and 42.3 µM (active).
Consider `Cc1ccc(S(=O)(=O)OCC(F)(F)C(F)(F)C(F)(F)C(F)(F)C(F)(F)C(F)F)cc1`, for which the outcome in experiment [1], in experiment [2], in experiment [3], in [4], in experiment [5] and in experiment [6] was inactive. The outcome in [7], in [18], in [8], in experiment [9], in [10] and in [11] was inactive. Besides, the outcome in [12] was “inactive”; in experiment [13], “inactive”; in [14] it was “inactive”; in the experiment with CD40, CD40 (gene 958), “inactive”; in [15] it was “inactive”; in experiment [16], “inactive”. The outcome in experiment [17] was inactive. Also, the half-maximal activity concentration (AC50) in experiment [13] is 10.8 µM (active); in the experiment with CD40, CD40 (gene 958), 30 µM (active).
On to `O=C(O)C=C(C(F)(F)F)C(F)(F)F`, for which the result in [1], in experiment [2], in experiment [3], in experiment [4], in experiment [5] and in experiment [7] was inactive. For the same molecule, the outcome in [8], in experiment [9], in [10], in experiment [11], in [12] and in experiment [13] was inactive. Further, the outcome was “inactive” in experiment [14]; “inactive” with CD40, CD40 (gene 958); “inactive” in experiment [15]; “inactive” in experiment [16]; “inactive” in experiment [17]. Further, the concentration at half-maximal activity (AC50) is 967 nM (active) in experiment [3]; 13.1 µM (active) and 22.2 µM (active) in experiment [6]; 22.6 µM (active) in experiment [7]; 8.2 µM (active) in [13]; 19.6 µM (active) with CD40, CD40 (gene 958).
With `C=C(C)C(=O)OCC(F)(F)C(F)(F)C(F)(F)C(F)(F)C(F)(F)C(F)(F)C(F)(F)F`, the outcome in experiment [1], in experiment [2], in experiment [3], in experiment [5], in experiment [6] and in experiment [7] was inactive. The result in experiment [8], in experiment [9], in experiment [10], in [11], in [12] and in experiment [13] was inactive. The outcome in the experiment with CD40, CD40 (gene 958) was “inactive”; in experiment [15], “inactive”; in experiment [16], “inactive”; in [17], “inactive”. Besides, the figures for the AC50 in experiment [2] and in [15] were 1.4 µM (active) and 0.0306 µM (active), respectively.
Take `FC(F)(Br)C(F)(F)C(F)(F)C(F)(F)C(F)(F)C(F)(F)Br`: the result in [1], in experiment [2], in [3], in [4], in experiment [5] and in experiment [6] was inactive. In addition, the result in [7], in experiment [18], in experiment [8], in experiment [9], in [10] and in experiment [11] was inactive. Besides, the outcome was “inactive” in [12]; “inactive” in experiment [13]; “inactive” in [14]; “inactive” with CD40, CD40 (gene 958); “inactive” in [15]; “inactive” in experiment [16]. Further, the result in [17] was inactive.

The AC50 is the concentration giving half of the maximal activity seen.
